Results published in PubChem BioAssay AID1878 (Sanford-Burnham Center for Chemical Genomics, 2009).
The campaign covered roughly 1,000 compounds. About 200 (20%) were called active. These entries were drawn from the full list. Results with a measured potency or affinity are listed apart. Unmarked numbers belong to inactive results. Cut-off read from the data, not from the text of the source: active = inhibition above about 55%; inactive = the rest.

These compounds were tested against Dual specificity protein phosphatase 3 (Homo sapiens) (UniProt P51452) (assay: VHR1 phosphatase inhibitors, biochemical (AID 1878)). Conditions: recombinant VHR phosphatase, fluorogenic substrate; at 13.3 µM; active compounds read high.
Sequence of Dual specificity protein phosphatase 3 (Homo sapiens) (P51452 whole entry, looked up): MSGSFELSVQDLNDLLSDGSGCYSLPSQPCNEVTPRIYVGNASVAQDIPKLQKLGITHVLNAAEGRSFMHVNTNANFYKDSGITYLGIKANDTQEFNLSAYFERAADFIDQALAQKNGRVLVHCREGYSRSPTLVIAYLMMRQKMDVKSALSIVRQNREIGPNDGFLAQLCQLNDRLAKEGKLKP

Compound	inhibition
CCOc1ccc(C(=O)N2CCC3(CC2)NCCc2[nH]cnc23)cc1OCC	-1.8%
CC(C)OCCCNc1ncnc2c1nc1n2CCCC1	-2.4%
CC(C(=O)O)N1C(=O)/C(=C/C=C/c2ccco2)SC1=S (configuration not stated)	97.9% (active)
COc1cc2ccccc2cc1C(=O)NC(=S)Nc1cccc(C(=O)O)c1	55% (active)
COC(=O)C1CCN(Cc2c(C(=O)N3C[C@@H](C)O[C@@H](C)C3)nc3ccc(Cl)cn23)CC1	19%
Cc1cc(C)c(S(=O)(=O)/N=C2/C=C(Sc3ncn[nH]3)C(=O)c3ccccc32)cc1C	15.8%
O=C(COC(=O)CNC(=O)c1ccc(Cl)cc1Cl)Nc1ccc(N2CCOCC2)cc1	1.8%
Cc1cc(C)c(S(=O)(=O)Cc2ccccc2)c(Cl)n1	7.3%
O=C(NCCCN1CCCCC1)c1ccc(CS(=O)c2ccc(Cl)cc2)o1 (configuration not stated)	-3.5%
CC1=C(C(=O)OC(C)C)C(c2ccc(Cl)cc2)n2c(s/c(=C\c3ccc(OCC(=O)O)cc3)c2=O)=N1 (configuration not stated)	97.4% (active)
O=S1(=O)N(Cc2ccccc2F)CCCN1Cc1c(F)cccc1Cl	44.5%
COc1ccccc1CN1CC(C(=O)NCc2ccc(C)c(F)c2)CCC1=O (configuration not stated)	-6.8%
CCCN1CCN(CCCNC(=O)c2ccc(CS(=O)c3ccccc3C)o2)CC1 (configuration not stated)	1.2%
COc1nc(Nc2nc3ccccc3c(=O)[nH]2)nc2ccc(C)cc12	89.8% (active)
Cc1ccc(NC(=O)CN2C(=O)S/C(=C\c3ccc(-c4cccc(C(=O)O)c4C)o3)C2=O)cc1C	84.7% (active)
CN(C)C(CNC1CC(C)(C)NC(C)(C)C1)c1cccc(F)c1 (configuration not stated)	12.5%
CCOC(=O)c1cc(/C(C)=N/OC(=O)c2ccc(C(C)(C)C)cc2)on1	0.2%
CCCOc1ccc(Cn2c(=O)oc3ccc(C)cc32)cc1	7.7%
COc1cc(C(=O)N2CCc3ccccc32)c([N+](=O)[O-])cc1OC	26.5%
CN(C)c1ccc(NS(=O)(=O)c2cc3c4c(c2)CC(=O)N4CCC3)cc1	-8%
CC(C)c1ccc(NC(=O)N2CCN(S(=O)(=O)c3ccccc3)CC2)cc1	0%
Cc1ccc(F)c(CNC(=O)C2CCC(=O)N(Cc3ccccn3)C2)c1F (configuration not stated)	1.1%
Cc1ccc(NC2CCCN(C(=O)c3ccccn3)C2)cc1C (configuration not stated)	-5.3%

Compound	inhibition
CCCCn1c(N)c(N(CCOC)C(=O)c2cc(S(=O)(=O)N3CCCCC3)ccc2Cl)c(=O)[nH]c1=O	-7.9%
Cc1ccc(C)c(N(CC(=O)NC2CCCC2)C(=O)CNC(=O)c2cccs2)c1	-6.9%
O=C(Nc1ccncc1)c1cc(-c2ccccn2)nc2ccc(Br)cc12	84.4% (active)
O=C(CCC(=O)c1ccc(F)cc1)NCc1ccccc1C(F)(F)F	2.4%
O=C(NC(=O)c1ccccc1)Nc1ccccc1	2.5%
C/C(=N\NC(=O)c1cc(O)cc(O)c1)c1ccc(NC(=O)Cc2ccccc2)cc1	96.6% (active)
COc1cc2cc(C(=O)Nc3ccc4c(c3)OCCO4)[nH]c2cc1OC	-3.4%
CC1CCN(S(=O)(=O)c2ccc3c(c2)N(CC(=O)NCCCN2C(C)CCCC2C)C(=O)CO3)CC1 (configuration not stated)	-11.5%
COc1ccc(CCNC(=O)CCNC(=O)N2CC(=O)Nc3ccccc32)cc1OC	-7.1%
COc1ccccc1CNC(=O)C1Cc2cc(S(=O)(=O)N3CCCCC3)ccc2N1C(C)=O (configuration not stated)	28.1%
COC(=O)c1cc(S(=O)(=O)N2CCCCC2)c[nH]1	4.2%
CCCc1cc(SCC(=O)Nc2c(C)n(C)n(-c3ccccc3)c2=O)n2c(nc3ccccc32)c1C#N	98.7% (active)
Cc1cc(NC(=O)CCCN2C(=O)/C(=C\c3cccs3)SC2=S)no1	-12%
N=C1/C(=C\c2ccc(-c3cccc(C(=O)O)c3)o2)C(=O)N=C2SC=C(c3ccccc3)N12	88.1% (active)
COc1ccc(CC(=O)Nc2cccc3c2CCCC3)cc1	-12.1%
NC(=O)C(c1ccc(F)cc1)c1ccc(C(=O)c2ccccc2)cc1 (configuration not stated)	18.3%
Cn1cc(CN2CCCCC2C(=O)Nc2ccc(-n3cccn3)cc2)cn1 (configuration not stated)	10.3%
Cc1ccc2c(c1)N(CC(=O)NCCCN1CCCCC1C)C(=O)c1cccnc1O2 (configuration not stated)	-7.1%
CC(=O)Nc1nc(C)c(-c2nc3ccc([N+](=O)[O-])cc3[nH]2)s1	1%
CC1CC(C)CN(CCCNC(=O)Cn2cccc2C(=O)c2ccccc2)C1 (configuration not stated)	-12.8%
c1ccc(-c2nnsc2-c2ccccc2)cc1	-7.8%
COc1cccc(-c2cc(C(=O)N3CCc4ccccc4C3)[nH]n2)c1	6.6%
Cn1c(=O)[nH]c(=O)c2c1[nH]c(=S)n2CCCc1ccccc1	2.5%

Compound	inhibition
COc1ccc(CCNC(=O)CCNC(=O)N2CC(=O)Nc3ccccc32)cc1	13.9%
CCOC(=O)CN(C)Cc1cn[nH]c1-c1ccc2cc(OC)ccc2c1	4%
COc1ccc(CCC(=O)NCCc2cnc[nH]2)cc1	-0.5%
COc1ccc(NC(C)=O)cc1NC(=O)CSc1nnc(C2CCCCC2)n1N	0.2%
CCCn1c2ccccc2c2cnn(CC(=O)NCCCN3CCCC(C)C3)c(=O)c21 (configuration not stated)	-8.7%
Cc1ccc(NC(=O)CNC(=O)N2CC(=O)Nc3ccccc32)cc1F	15.4%
COc1ccc(/C=N\NC(=O)c2cc(O)c(O)c(O)c2)cc1CN1CCN(c2ccc(F)cc2)CC1	-34.7%
CCc1nn(CC(=O)NCCCN(C)C2CCCCC2)c(=O)c2cc3occc3n12	7.4%
COc1cc(/C=C(\C#N)C(=O)Nc2ccc(C(=O)O)cc2)ccc1OC(=O)c1cccc(F)c1	67.8% (active)
CCOC(=O)C1(CCc2ccccc2)CCN(CC(O)CO)CC1 (configuration not stated)	-10.8%
O=C(Nc1ccccc1Cl)c1cc2ccccc2o/c1=N\O	-1%
CC(C)(C)CN1CCC(Oc2cccc(C(=O)N3CCNC(=O)C3(C)C)c2)CC1	6.9%
COC(=O)c1cccc(CSC(=S)N2CCCC2)c1	-7.9%
CC(C)C(=O)N1CCC(n2nccc2NC(=O)CCc2ccccc2)CC1	-2.1%
COc1cccc(-c2ocnc2C(=O)Nc2ccc(N3CCOCC3)cc2N2CCOCC2)c1	-5.2%
CCC1CCCCN1CCCNC(=O)C1CC(=O)N(CCc2ccccc2)C1 (configuration not stated)	20.9%
Cc1nc2sccn2c(=O)c1S(=O)(=O)Nc1ccc(N2CCN(S(C)(=O)=O)CC2)cc1	-12.5%
C=CCN1C(=O)C2(OCCO2)c2cc(C)ccc21	-6.3%
COc1ccccc1NS(=O)(=O)c1ccc2oc(SC)nc2c1	-3.1%
CCCCNC(=O)c1cn(C)c2ccc(S(=O)(=O)N3CCCC3)cc2c1=O	-4%
N#Cc1nc(-c2ccc(OCc3ccc(Cl)cc3)cc2)oc1N1CCC(C(N)=O)CC1	93.5% (active)
CCOc1ccc(C(=O)NC2CCN(CC(=O)NCc3ccccc3)CC2)cc1	-7.3%
CC(=O)NC(Cc1ccc(F)cc1)C(=O)NC1CCN(S(=O)(=O)c2ccccc2)CC1 (configuration not stated)	41%

Compound	inhibition
COC(=O)c1ccc(COc2ccc(C(C)(C)C)cc2)o1	29.7%
S=c1nc(NCc2cccc(Cl)c2)c2ccccc2[nH]1	6.3%
O=C(/C=C/c1c(Cl)nc2ccccn12)N1CCN(c2ccc(F)cc2)CC1	26.8%
COc1ccc(/C=N/N=C2/NC(=O)C(CC(=O)O)S2)cc1OCc1ccc(Cl)cc1Cl (configuration not stated)	95.9% (active)
COc1cc(N=Cc2c(CO)cnc(C)c2O)cc(OC)c1OC	-8.3%
O=S(=O)(NC(=NCc1ccccc1)c1ccccc1)c1ccccc1	-7.7%
COc1ccc(C(=O)CCC(=O)Nc2ccc(N3CCCCC3)cc2)cc1OC	-1.2%
O=C(NCCc1ccccc1)C1CC(=O)N(CCc2ccccc2)C1 (configuration not stated)	-8.3%
COc1ccc(Cc2nnc(NC(=O)c3ccco3)s2)cc1	-10%
CCn1c(C)c(C)c2cc(C(=O)NCCCN3CCCCC3C)ccc21 (configuration not stated)	-4.1%
Cc1ccc(S(=O)(=O)N(C)C)cc1NC(=O)COC(=O)/C=C/c1cnc2ccccc2n1	10.1%
CCOc1ccc(CNS(=O)(=O)c2cc(CN3C(=O)c4cccnc4C3=O)ccc2OC)cc1	-2.7%
COc1cc(CCNC(=O)c2ccccc2NC(=O)C2=C(C)OCCS2)cc(OC)c1OC	-10.3%
COc1cccc(CNc2cc(C)ccn2)c1O	-6.7%
CC(=O)Nc1cccc(C(=O)NC(C)c2ccc(-n3ccnc3)cc2)c1 (configuration not stated)	1.8%
NC(=S)N/N=C/c1ccc2cccc(OCc3ccccc3)c2n1	9.9%
O=C(O)C(Cc1ccccc1)N1C(=O)/C(=C/C=C/c2ccco2)SC1=S (configuration not stated)	71.7% (active)
O=C(N/N=C/c1cc(Br)cc([N+](=O)[O-])c1O)c1ccc(NC(=O)c2ccc(F)cc2)cc1	95.6% (active)
Fc1cc(F)nc(NCc2ccccc2)n1	8.1%
COc1cccc(COC(=O)C2CCN(C(=O)c3ccccc3C)CC2)c1OC	-4.4%
Cc1ccc(S(=O)(=O)N2CCCCC2)c2nsnc12	-2%
COc1ccccc1N1CCN(C2CCCN(Cc3cc(F)cc(F)c3)C2)CC1 (configuration not stated)	-2.1%
O=C(N/N=C1/C(=O)c2cccc3cccc1c23)c1ccc(Cl)cc1	98.9% (active)
